Laboratory results published in PubChem BioAssay (NCI).
Compounds without any hit were thinned out: in the full panel of roughly 79,000, 15% have a hit. Active and inactive are the calls of the source. No stated cut-off is given here; in the data, active means growth inhibition above about 70%; inactive means the rest.

Experiments:
[1] = NCI Yeast Anticancer Drug Screen. Data for the rad52 strain (AID 147);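 further: 0% = growth of vehicle-treated control cultures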; settings: S. cerevisiae rad52 mutant growth inhibition, active compounds read high
How it was run: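 Genetically altered yeast (DNA damage repair defect) treated with compound; inhibition calculated relative to vehicle.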

[2] = NCI Yeast Anticancer Drug Screen. Data for the wt1 strain (AID 149);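 further: 0% = growth of vehicle-treated wt1 cultures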; settings: S. cerevisiae wt1 strain (SPY 50644) growth inhibition, active compounds read high
How it was run: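 wt1 strain grown with compound or vehicle; inhibition taken from the growth difference.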

[3] = NCI Yeast Anticancer Drug Screen. Data for the rad50EPP+ strain (AID 151);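 further: 0% = growth of vehicle-treated control cultures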; settings: S. cerevisiae rad50 mutant strain, active compounds read high
How it was run: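 Strain rad50EPP+; compound exposure; % growth inhibition vs vehicle.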

[4] = NCI Yeast Anticancer Drug Screen. Data for the rad50 strain (AID 155);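 further: 0% = growth of vehicle-only cultures of the same strain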; settings: S. cerevisiae rad50 strain growth inhibition, active compounds read high
How it was run: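 DNA repair mutant yeast, compound exposure, growth read-out; inhibition is taken relative to vehicle.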

[5] = NCI Yeast Anticancer Drug Screen. Data for the mec2-1 strain (AID 157); settings: S. cerevisiae mec2-1 strain, active compounds read high
How it was run: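 Cells of the genetically defined mec2-1 yeast strain are incubated with test compound. Inhibition of growth is calculated against vehicle-treated controls.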

[6] = NCI Yeast Anticancer Drug Screen. Data for the rad14 strain (AID 159);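 further: 0% = growth of vehicle-treated control cultures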; settings: S. cerevisiae rad14 strain growth inhibition, active compounds read high
How it was run: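 DNA repair-defective yeast, compound-exposed; % growth inhibition derived by comparison with vehicle-treated controls.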

[7] = NCI Yeast Anticancer Drug Screen. Data for the sgs1 mgt1 strain (AID 161);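 further: 0% = growth of cultures given vehicle only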; settings: S. cerevisiae sgs1 mgt1 strain, active compounds read high
How it was run: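 Inhibition of yeast growth, normalised to vehicle-treated controls, is reported for a strain bearing genetic alterations in DNA damage repair.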

[8] = NCI Yeast Anticancer Drug Screen. Data for the CLN2oe strain (AID 163);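 further: 0% = growth of vehicle-only control cultures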; settings: S. cerevisiae CLN2oe strain, active compounds read high
How it was run: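 Strain altered in cell-cycle control, incubated with compound; growth compared to solvent-treated controls.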

[9] = NCI Yeast Anticancer Drug Screen. Data for the cln2 rad14 strain (AID 165);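 further: 0% = growth equal to vehicle treated cultures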; settings: S. cerevisiae cln2 rad14 strain, active compounds read high
How it was run: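 The screen exposed genetically defined yeast (cln2 rad14) to test compounds and scored growth inhibition relative to vehicle-treated controls.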

[10] = NCI Yeast Anticancer Drug Screen. Data for the bub3 strain (AID 167); settings: S. cerevisiae bub3 mutant strain, active compounds read high
How it was run: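 In this screen, a yeast mutant lacking normal mitotic checkpoint function is challenged with compound. Relative growth versus vehicle gives the inhibition value.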

[11] = NCI Yeast Anticancer Drug Screen. Data for the wt2 strain (AID 169);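 further: 0% = growth of vehicle-treated yeast cultures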; settings: S. cerevisiae wt2 strain growth inhibition, active compounds read high
How it was run: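 Steps: yeast strain treated with compound; growth recorded; inhibition calculated relative to cultures given vehicle alone.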

[12] = NCI Yeast Anticancer Drug Screen. Data for the mlh1 strain (AID 171);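 further: 0% = growth of vehicle-treated control cultures of the same strain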; settings: S. cerevisiae mlh1 strain growth inhibition, active compounds read high
How it was run: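 Yeast screen: mutant strain plus compound, growth scored against vehicle control wells.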

[13] = NCI Yeast Anticancer Drug Screen. Data for the sgs1 strain (AID 173);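 further: 0% = growth of vehicle-only control cultures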; settings: S. cerevisiae sgs1 mutant, active compounds read high
How it was run: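 Inhibition of yeast growth served as the measure. The mutant strain was treated with each compound, and growth was normalised to cultures receiving vehicle alone.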

[14] = NCI Yeast Anticancer Drug Screen. Data for the mlh1 rad18 strain (AID 175); settings: S. cerevisiae mlh1 rad18 strain growth inhibition, active compounds read high
How it was run: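 Compound-treated yeast growth, normalised to vehicle controls. Strain bears defined DNA repair mutations.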

[15] = NCI Yeast Anticancer Drug Screen. Data for the rad18 strain (AID 177); settings: S. cerevisiae rad18 mutant growth inhibition, active compounds read high
How it was run: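 Inhibition values reflect reduced yeast growth compared with vehicle-treated controls, using a strain engineered with a DNA damage repair defect.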

[16] = at 5.0 µM (retest, dose inferred, filed as 0.5)
[17] = at 50.0 µM (retest, dose inferred, filed as 5.0)

Measured: growth inhibition

O=C1C=CC(=O)N1c1ccc(Br)cc1Cl
inactive: [4]; [16] 15% | [4]; [17] 51% | [5]; [16] 44% | [5]; [17] 42% | [8]; at 1.2 µM 63% | [14]; [16] 22% | [14]; [17] 42%
active: [1]; at 1.2 µM 91% | [1]; at 3.7 µM 101% | [1]; at 11.0 µM 99% | [1]; at 33.0 µM 99% | [1]; at 100.0 µM 99% | [2]; at 1.2 µM 95% | [2]; at 3.7 µM 101% | [2]; at 11.0 µM 99% | [2]; at 33.0 µM 99% | [2]; at 100.0 µM 98% | [3]; at 1.2 µM 90% | [3]; at 3.7 µM 102% | [3]; at 11.0 µM 100% | [3]; at 33.0 µM 99% | [3]; at 100.0 µM 99% | [4]; at 1.2 µM 99% | [4]; at 3.7 µM 101% | [4]; at 11.0 µM 100% | [4]; at 33.0 µM 100% | [4]; at 50.0 µM 92.2% | [4]; at 100.0 µM 99% | [5]; at 1.2 µM 97% | [5]; at 3.7 µM 101% | [5]; at 11.0 µM 100% | [5]; at 33.0 µM 99% | [5]; at 50.0 µM 93.7% | [5]; at 100.0 µM 99% | [6]; at 1.2 µM 99% | [6]; at 3.7 µM 102% | [6]; at 11.0 µM 100% | [6]; at 33.0 µM 100% | [6]; at 100.0 µM 100% | [7]; [16] 101% | [7]; [17] 98% | [8]; at 3.7 µM 101% | [8]; at 11.0 µM 99% | [8]; at 33.0 µM 99% | [8]; at 100.0 µM 99% | [9]; [16] 73% | [9]; [17] 100% | [10]; at 1.2 µM 98% | [10]; at 3.7 µM 101% | [10]; [16] 101% | [10]; at 11.0 µM 99% | [10]; at 33.0 µM 100% | [10]; [17] 98% | [10]; at 100.0 µM 99% | [11]; at 1.2 µM 76% | [11]; at 3.7 µM 101% | [11]; at 11.0 µM 99% | [11]; at 33.0 µM 99% | [11]; at 100.0 µM 99% | [12]; at 1.2 µM 96% | [12]; at 3.7 µM 101% | [12]; at 11.0 µM 100% | [12]; at 33.0 µM 97% | [12]; at 100.0 µM 99% | [13]; at 1.2 µM 92% | [13]; at 3.7 µM 102% | [13]; at 11.0 µM 99% | [13]; at 33.0 µM 99% | [13]; at 100.0 µM 99% | [14]; at 50.0 µM 92.7% | [15]; at 1.2 µM 85% | [15]; at 3.7 µM 99% | [15]; at 11.0 µM 99% | [15]; at 33.0 µM 93% | [15]; at 100.0 µM 99%
